Reference: PubChem BioAssay (EPA / NIEHS)
Active and inactive are the calls of the source. Rule for the calls: active = hit-call score of the fitted dose curve at least 0.9, where 1 is the maximum; inactive = score below 0.9.

Assay: IUF_NPC2a_radial_glia_migration_120hr: Leibniz Research Institute for Environmental Medicine (IUF) 120-hour Neural Progenitor Cell Migration Assay for Radial Glia Migration (NPC2a) (AID 2284298)
Method: IUF_NPC2-5 is a cell-based, multiplexed assay that uses hNPC, a human primary neural progenitor cells, with measurements taken at 72 or 120 hours after chemical dosing in a 96-well plate. Human neural progenitor cells (hNPC) are generated from human fetal brain cortex at gestational week (GW) 16-19. In the neural progenitor cell migration and differentiation assay (NPC2-5), hNPCs grown as spheres are plated on an extracellular matrix and migrate and differentiate out of the sphere core. The processes radial glia migration, neuronal and oligodendrocyte migration as well as neuronal differentiation, neuronal morphology and oligodendrocyte differentiation are studied using automated phase contrast imaging and automated fluorescence imaging in combination with high content image analysis. In parallel, the cell viability is assessed using an alamar blue viability assay and the cytotoxicity using a lactate dehydrogenase dependent membrane integrity assay.IUF_NPC2a_radial_glia_migration_120hr is one of 12 assay components measured from the IUF_NPC2-5 assay. The migration distance of radial glia at 120 hr is assessed in um from the edge of the sphere core to the edge of the migration area based on fluorescent images of Hoechst-positive nuclei. With the identification of each nucleus position around the sphere core, migration-related parameters can be calculated. First, a nuclei density distribution is calculated for which an algorithm determines relatively more and less dense nuclei areas. This calculation identifies the sphere core by the densest nuclei area in the image. The algorithm further assumes that nuclei density decreases from the sphere core to the periphery. When the nuclei density hits a pre-defined threshold, the outer boundaries of the migration area are determined and the sphere itself is mapped out in a polynomial bounding box. Derived from this box, the size of the migration area and the migration distance are calculated for each well.Data from the IUF_NPC2a_radial_glia_migration_120hr component was analyzed at the endpoint IUF_NPC2a_ radial_glia_migration_120hr in the positive analysis fitting direction relative to DMSO as the negative control and baseline of activity. Using a type of migration reporter, gain or loss-of-signal activity can be used to understand developmental effects.
Culture protocol: After the cell expansion period the cells are cultured for up to four weeks in which they are passaged every week as described in 3.6. Between one to three days after passaging spheres at a size of 0.3 mm are picked for the test method. For the assessment of neural progenitor cell migration and differentiation, the spheres are plated on poly-D-lysine/laminin coated 96-well flat bottom plates in differentiation medium (N2) to initiate migration and differentiation. Thereby one 0.3 mm big sphere is plated in the middle of a well. The differentiation medium consists of DMEM and Ham's F12 at a ratio of 3 to 1 supplemented with 1% N2 and 1% penicillin and streptomycin. Within 5 days NPCs radially migrate out of the sphere core and differentiate into radial glia cells (nestin positive), neurons (TUBB3 positive), oligodendrocytes (O4 positive) and astrocytes (GFAP positive). Cultivation during the test method is performed at 37C and 5% CO2 at a ph of 7.2-7.6.Exposure: 0.3 mm big hNPC are plated in the already prepared test conditions. Exposure starts at day 0 of differentiation and is continued over five days of differentiation until the experiment is terminated. Cells are fed with fresh medium at day 3 of differentiation. Therefore, half of the test condition solution (e.g. solvent control or compound dilution) is replaced by freshly prepared test condition solution.Test Method: Migration distance and cytotoxicity is determined after 72 hours based on brightfield images of each well. The assay is terminated by the assessment of cell viability and cytotoxicity as well as cell fixation after 120 h. […]

outcome, inactive:
C[C@@H]1CCO[C@H]2Cn3cc(C(=O)NCc4ccc(F)cc4F)c(=O)c(O)c3C(=O)N12
F
CC(C)c1nn(C(=O)NC(C)(C)C)c(=O)n1N
CCCCCC=C(C)C(CC)CCO (stereo unspecified)
CC(=O)OC/N=[N+](\C)[O-]
CC(=O)N[C@@H](CC(=O)O)C(=O)O
Cc1[nH]n(C)c(=O)c1C(=O)c1ccc(C(F)(F)F)cc1S(C)(=O)=O
CCc1ccccc1
O=C1CC2(CCCC2)CC(=O)N1CCCCN1CCN(c2ncccn2)CC1
CCCCCC(C)(CC)C(=O)NC (stereo unspecified)
CCCCOCCOP(=O)(O)OCCOCCCC
CC(C)O
C[C@@H]1CC[C@@H](C(C)(C)O)[C@H](O)C1
BrC1CC(Br)CC(Br)CC(Br)CC(Br)CC(Br)C1 (stereo unspecified)

AC50, active:
CN(C)CCCn1cc(C2=C(c3c[nH]c4ccccc34)C(=O)NC2=O)c2ccccc21 5.37 µM
CC(CNC(=S)[S-])NC(=S)[S-].[Zn+2] (stereo unspecified) 12.5 µM
